Pf apPOL inh: Pf-apPOL DNA polymerase inhibition; inhibition, % at 10 µM; hit rate 0.25% among 210,000; Recombinant Pf-apPOL, molecular beacon fluorescence, 1.5 h; AID 1794808
mHTT CaM bind: inhibitors of human mutant huntingtin-calmodulin interaction; P42858; AlphaScreen His-mHTT/GST-CaM binding, luminescence; inhibition, % at 15 µM; hit rate 3.6% among 190,000; AID 1671202;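 note: 0% = both proteins with DMSO and 100% = one protein alone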
The depositor's hits bear a star; · = no result given; ! = a repeat was not active. An excerpt weighted towards active compounds, which were near 3.6% of everything screened. Cut-off read from the data, not from the text of the source: active = inhibition above about 50%; inactive = the rest.

SMILES | Pf apPOL inh | mHTT CaM bind
COc1ccccc1/C=C1/C(=O)N(c2cccc(Cl)c2)N=C1C | 2.1 | 22.0
COc1ccc(/C=C/C(=O)Nc2c3c(nn2-c2ccc([N+](=O)[O-])cc2)CSC3)cc1OC | -5.7 | 45.0
O=C(NCc1ccccc1)C1CCc2nc(N3CCOCC3)ncc2C1 (configuration not stated) | -15.9 | 1.0
CCOC(=O)c1ccccc1NC(=O)N1CCC2(CC1)Nc1ccccc1-n1cccc12 | 4.5 | 59.8*
CCN(CC)S(=O)(=O)c1ccc2[nH]cc(C(=O)NCc3ccc(F)cc3)c(=O)c2c1 | -7.1 | 4.0
O=C(Nc1nnc(COc2ccccc2)o1)c1cc(Cl)sc1Cl | -256.8 | 56.3*
O=C(O)c1ccc([N+](=O)[O-])c2c1NCC1CC=CC21 (configuration not stated) | 2.1 | 9.0
Cc1ccc2c(c1)CCCN2C(=O)c1ccc(-n2ccnc2C)nn1 | 0.2 | -2.6
Cc1ccc(C2=CC(c3cccs3)n3ncnc3N2)cc1 (configuration not stated) | -3.4 | 6.0
Cc1noc(C)c1C1CCCN1C(=O)c1c(F)cccc1Cl (configuration not stated) | -10.6 | -3.1
O=[N+]([O-])c1cc(F)c(N2CCCC2)cc1N1CCCCCC1 | -3.9 | 79.0*
Nc1nn2c(=O)c3[nH]c4ccc(F)cc4c3nc2s1 | · | 48.4
O=C(NCc1ccco1)c1ccc(NC(=O)N2CC3CCCN3c3ccccc32)cc1 (configuration not stated) | 0.8 | 14.8
O=C(Nc1cccc2c1C(=O)c1ccccc1C2=O)c1ccc(Cl)s1 | 0.8 | 0.0
CC(C)NC(=O)c1ccc(-c2ccsc2)nc1 | 0.9 | -10.6
O=[N+]([O-])c1ccc(N2CCN(c3cccc(C(F)(F)F)c3)CC2)s1 | -1.1 | 38.0
COc1ccc(-c2ccc(C(=O)N3CCCCC3)s2)c(OC)c1OC | -7.8 | 0.3
Cn1cnc2cc(NCc3nc4ccccc4n3Cc3ccccc3)ccc21 | -2.0 | 87.9*!
C=C(C)CC1Nc2ccccc2NC1CC(=C)C (configuration not stated) | · | 56.0*
CC1=C(C#N)C(=O)NC(=O)/C1=C\c1ccc(-c2ccc(Cl)cc2Cl)o1 | -3.7 | 71.0*!
O=C1NC(=O)C2C3C=CC(C3=C(c3ccccc3)c3ccccc3)C12 (configuration not stated) | -2.4 | 57.0*
Cc1[nH]nc2c1C(c1cc([N+](=O)[O-])ccc1O)C(C#N)=C(N)O2 (configuration not stated) | 8.3 | 0.7
COc1ccc(CN2CC[C@H]3C=CC[C@@H](C(=O)O)[C@H]3C2=O)cc1OC | -2.5 | 3.1
CCCc1cc(C(=O)N2CCCC2c2cc(CC)no2)no1 (configuration not stated) | -6.7 | -10.0
COc1ccccc1NC(=O)c1c(NCc2ccc(OC)c(OC)c2)sc2c1CCC2 | -14.7 | 27.0
SMILES | Pf apPOL inh | mHTT CaM bind
COc1cccc(CCC(=O)N2CCC(c3nc(C4CC4)no3)C2)c1 (configuration not stated) | -1.6 | -3.0
O=C(O)c1ccccc1SC1CC(=O)N(c2cccc(C(F)(F)F)c2)C1=O (configuration not stated) | -3.2 | -1.0
c1ccc2nc(-c3nc4ccccc4[nH]3)ccc2c1 | 9.4 | 3.3
O=C1CSC(c2cc3c(cc2[N+](=O)[O-])OCO3)N1c1ccccc1F (configuration not stated) | -2.5 | 16.0
N#Cc1c2c(c(NCCCN3CCOCC3)n3c1nc1ccccc13)CCC2 | 67.1* | 6.0
COc1cc(-c2cc3ccccn3c2)cc(OC)c1OC | -0.3 | 61.0*
CN(C)c1ccc(/C=C/C=C2/SC(=Nc3ccccc3)NC2=O)cc1 | -0.2 | 43.0
COC(=O)c1cnc2nc(C)ccc2c1Nc1ccc(OC)cc1 | 2.5 | 13.3
COc1ccc(OC)c(CNc2cc([N+](=O)[O-])ccc2OC)c1 | 22.5 | -3.3
COc1ccc(C(=O)N2CCN(c3nc4c(Cl)cccc4s3)CC2)c(OC)c1 | -13.2 | 31.9
CCOC(=O)N1CCC(NC(=O)C(=O)Nc2ccc(C(F)(F)F)cc2)CC1 | -2.2 | -5.7
O=C(NCCc1cccs1)c1cnn2c3c(cnc12)CCCCCC3 | -2.1 | -5.4
N#CC1=C(N)n2c(s/c(=C\c3ccc([N+](=O)[O-])cc3)c2=O)=C(C#N)C1c1ccc([N+](=O)[O-])cc1 (configuration not stated) | -6.3 | 14.0
COc1ccc(C2CC(c3cccc(Br)c3)Nc3ncnn32)cc1 (configuration not stated) | -1.6 | 32.0
Cc1cc(C2CCCN2Cc2ccccc2O)on1 (configuration not stated) | -1.1 | -6.8
O=C(Nc1cc(F)ccc1F)N1CCC2(CC1)Nc1cc(F)ccc1-n1cccc12 | -12.2 | 59.1*
Oc1ccc(-c2[nH]ncc2-c2ccc(F)cc2)c(O)c1 | 17.4 | 30.9
O=C(c1ccc(Oc2ccccc2)cc1)N1CC(c2nc3ccccc3[nH]2)C1 | -28.5 | 99.6*
NC(=O)C1CCCN(Cc2ccc(F)cc2)C1 (configuration not stated) | -10.7 | 3.0
CCOc1ccc(S(=O)(=O)N(Cc2ccsc2)C2CC2)cc1F | -4.5 | -12.1
CCOc1ccccc1N1CCN(Cc2ccc(O)c(OC)c2)CC1 | -3.0 | 4.5
Cc1noc(CNC(=O)C2CCN(C(=O)CCSc3ccccc3)CC2)n1 | -6.1 | -10.4
CN(C)CCNC(=O)c1ccc(S(=O)(=O)N2CCCC2)cc1 | 54.9* | -5.2
CCN(Cc1ccccc1)Cc1ccccc1[N+](=O)[O-] | -7.5 | -21.8
CCCC(=O)NC(c1ccccc1)c1ccc2cccnc2c1O (configuration not stated) | -3.8 | 100.0*
SMILES | Pf apPOL inh | mHTT CaM bind
O=C(c1ccccc1Cl)c1coc2ccc(Cl)cc2c1=O | 0.8 | 98.3*
COc1ccc(OCC(=O)N2CCc3c(c(C(=O)NCc4ccccc4)nn3C)C2)cc1 | -12.1 | -0.9
COCCN=C1Nc2ccccc2NC12CCCN(C(=O)Cc1c[nH]c3ccccc13)C2 (configuration not stated) | -7.4 | 33.3
Cc1c2cc(O)c(=O)cc-2oc2cc(O)c(O)cc12 | · | 100.3*
COc1ccc(CCNC(=O)c2cnn3c(C)c(Cc4cc(C)ccc4C)c(C)nc23)cc1OC | -6.4 | 53.0*
Cc1cccc(C)c1NS(=O)(=O)c1ccc2[nH]c(=O)c(=O)[nH]c2c1 | -9.5 | 5.0
COc1cccc(C2C3CC(C(C)(C)C)CC=C3C(C#N)=C(N)C2(C#N)C#N)c1O (configuration not stated) | -1.4 | 40.0
CCCn1c(C2CCN(Cc3ccc(OCC)cc3)C2)nc2cccnc21 (configuration not stated) | -7.1 | 11.1
COCCNC(=O)c1cn2c(n1)CCC(c1ccc(F)cc1)C2 (configuration not stated) | -1.4 | 3.0
O=C(Nc1ccc(N2CCCC2)cc1)c1ccc(Br)o1 | 2.3 | 61.7*
Cc1nc2c(-c3ccc(Cl)cc3)c[nH]n2c(=O)c1Cl | -1.0 | 9.9
Cc1ccc([N+](=O)[O-])cc1NC(=O)c1cccc(C(=O)Nc2cc([N+](=O)[O-])ccc2C)n1 | 66.9* | 2.0
NC(=O)c1oc2ccccc2c1NC(=O)C1CCCN1S(=O)(=O)c1ccc(F)cc1 (configuration not stated) | -6.5 | 66.9*
CC1(C)CC(=O)C2=C(C1)Nc1nc(-c3ccccc3)nn1C2c1ccc(F)cc1 (configuration not stated) | -1.0 | 78.0*
Cc1nc2c(C(=O)NCc3ccco3)cnn2c(C)c1Cc1cccc(Cl)c1 | -4.8 | 31.0
C#CCOc1ccc(/C=C2\C(=O)ON=C2C)cc1OC | -2.9 | 22.0
N#Cc1ccc(C(=O)N2CCCC(c3ccnc(Nc4ccccc4F)n3)C2)cc1 (configuration not stated) | -0.3 | 0.3
CN(C)C1CN(C(=O)c2ccccc2F)CCC1(O)c1ccccc1 (configuration not stated) | -2.4 | -1.9

Screening data from PubChem BioAssay.
